Screens deposited in PubChem by National Center for Advancing Translational Sciences (NCATS).
In the library only some 0.78% were active in any assay of this set; here they are far more common.
BLM inh: inhibitors of human Bloom syndrome helicase BLM | P54132 | recombinant BLM DNA unwinding, fluorescence dequenching | Potency, µM (titrated, usually from 56.1 µM), for the others: top-dose activity change, negative = inhibition, hits mostly inhibitors | 350,000 compounds, 0.2% hits;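 note: plate controls were vehicle for no effect and no enzyme for full effect; nearly all actives have a fitted effect of over 35% in size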
APE1 inh: blocks human APE1 abasic DNA cleavage; AID 2517; recombinant APE1, TAMRA/BHQ-2 abasic DNA cleavage fluorescence; P27695; Potency, µM (doses to about 65.8 µM), without a hit: at the top dose activity change, negative = inhibition, hits mostly inhibitors; 350,000 compounds, 0.35% hits;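 note: plate controls were vehicle for no effect and reference inhibitor for full effect; nearly all actives have a fitted effect of over 55% in size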
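Incision of a quenched TAMRA/BHQ-2 THF abasic-site duplex (50 nM) by 0.75 nM APE1, after 15 min compound preincubation, measured as fluorescence increase over three 60 s reads. Values normalized to buffer, DMSO and NSC13755 control wells.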
RECQ1 inh: blocks DNA unwinding by human RECQ1 | P46063 | RECQ1 DNA unwinding, red fluorescence kinetic read | Potency, µM (highest dose often 57.3 µM), for inactives: at the top dose activity, negative = inhibition, actives largely listed as inhibitors | 240,000 compounds, 0.54% hits;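 note: plate controls were vehicle for no effect and no enzyme for full effect; nearly all actives have a fitted effect of over 30% in size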
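RECQ1T1 50 nM; forked duplex (20 bp + 30-nt ss tails) 200 nM, ATP 2 mM final; pH 8.0, 2 mM MgCl2, 2.5 ug/ml poly(dI-dC); 15 min compound preincubation; discontinuous kinetic read over 2 h at RT.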
L3MBTL1 inh: blocks human L3MBTL1. Q9Y468. AlphaScreen L3MBTL1–H3K9me1 peptide binding. Potency, µM (highest dose often 57.1 µM), for inactives: at the highest dose activity, negative = inhibition, hits mostly inhibitors. 230,000 compounds, 0.66% hits; note: nearly all actives have a fitted effect of over 60% in size
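Read-out is AlphaScreen signal from streptavidin donor and nickel chelate acceptor beads (10 ug/mL final each) bridging L3MBTL1 (50 nM) and biotinylated K9-monomethylated H3(1-15) peptide (75 nM), after 30 min compound exposure at room temperature.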
* marks the source's active call; other numbers are inactive results; i = inactive; ? = inconclusive; · = not tested or not shown; ! = not active in a repeat; [ ] = another dose, or the depositor's remark. Calls come from the whole dose curve; as a rule, active = well fitted curve in the direction sought with a large enough effect; inconclusive = small, poorly fitted or top-dose-only effect, or another doubt; inactive = no such curve, though single readings can be large; an effect the other way counts as inactive or inconclusive. Unless noted, % is set by controls: 0 for no effect and ±100 for the full control effect; potency is the fitted concentration of half-maximal effect.

SMILES	BLM inh	APE1 inh	RECQ1 inh	L3MBTL1 inh
COCCNC(=O)C1(C(F)(F)F)C/C(=C\Cc2ccccc2)CCCO1 (configuration not stated)	1.3%	?	i	·
[O]=[Bi][O]C(=O)[O][Bi]=[O]	1.4%	·	·	·
COC(=O)/C=c1/sc2nc3ccccc3n2c1=O	1.0%	-11.3%	-5.3%	-5.8%
CCOC(=O)N1CCN(/[N+]([O-])=N/Oc2ccc([N+](=O)[O-])cc2[N+](=O)[O-])C(C)C1 (configuration not stated)	-6.9%	-2.8%	-11.1%	·
COc1cc(Cl)c(C)cc1NC(=O)C1CCN(c2nc3ccccc3n3cccc23)CC1	-3.6%	·	·	·
CC(C)(C)c1ccc(C(=O)Nc2ccc(S(N)(=O)=O)cc2)cc1	1.0%	3.2%	i	4.0%
Cn1c(=O)c2c(SCC(=O)N3CCN(c4ccccc4)CC3)nc(C3CC3)nc2n(C)c1=O	-1.7%	-3.2%	17.8µM*	4.8%
O=c1c(-c2ccc(O)cc2)coc2cc(O[C@@H]3O[C@H](CO)[C@H](O)[C@H](O)[C@H]3O)ccc12	-3.2%	-1.2%	-5.9%	·
CCOc1cccc(C=NNc2ccc(S(=O)(=O)Nc3ccccc3C(=O)O)cc2[N+](=O)[O-])c1O	·	-1.5%	·	?
CCN1CCCc2cc(CN(CCN3CCOCC3)C(=S)Nc3ccc(OC)cc3)ccc21	0.1%	6.31µM*	-5.8%	·
O=C(N[C@H]1C/C=C\C[C@@H](CC(=O)N(CCO)Cc2ccccc2)C(=O)N2CCC[C@@H]2COC1=O)OCC1c2ccccc2-c2ccccc21	·	10.6µM*	·	-3.9%
O=C(Nc1cccc(-c2nc3cccnc3s2)c1)c1cccnc1Cl	-8.9%	0.9%	-9.3%	·
COc1ccccc1C1=Nn2c(nnc2-c2ccccc2C)SC1	-0.8%	-7.0%	7.8%	·
Oc1ccc(N=Cc2ccc(O)c(O)c2)cc1	28.2µM*	6.9%	i	8.91µM*
COc1ccc(Cc2nnc(N/N=C/c3ccc(O)cc3O)[nH]c2=O)cc1OC	-13.4%	-3.2%	2.6%	3.55µM*
Cc1nc2nncn2c(Nc2ccc(F)cc2)c1C	2.1%	·	·	·
O=C(O)c1ccccc1NS(=O)(=O)c1ccc(NN=Cc2ccccc2F)c([N+](=O)[O-])c1	·	?	·	-21.2%
COc1ccccc1OCCOc1ccc(/C=C2\C(=N)N3N=C(S(C)(=O)=O)SC3=NC2=O)cc1	-10.6%	21.2µM*	·	·
COC(=O)NC(/C(C(=O)OC)=C(\C)NCc1ccccc1)c1cccs1 (configuration not stated)	-1.0%[12.4 µM]	?	-3.9%[11.5 µM]	·
CC(C)(C)n1ncc2c(=O)n(Cc3cccc(C(F)(F)F)c3)cnc21	·	-3.7%	·	·
O=C(/C=C/c1ccc(O)c(O)c1)c1ccc(O)cc1O	-7.6%	?	-20.8%	·
CCC(=O)CC	-5.9%	?	-4.8%	·
CSCC[C@H](NC(=O)[C@H](Cc1c[nH]c2ccccc12)NC(=O)CNC(=O)[C@H](Cc1ccc(O)cc1)NC(=O)[C@H](C)NC(=O)[C@H](CCC(=O)O)NC(=O)[C@H](CCC(=O)O)NC(=O)[C@H](CCC(=O)O)NC(=O)[C@H](CCC(=O)O)NC(=O)[C@H](CCC(=O)O)NC(=O)[C@H](CC(C)C)NC(=O)[C@H](Cc1c[nH]c2ccccc12)NC(=O)[C@@H]1CCCN1C(=O)CNC(=O)[C@@H]1CCC(=O)N1)C(=O)N[C@@H](CC(=O)O)C(=O)N[C@@H](Cc1ccccc1)C(=O)NCC(=O)O	-4.2%	2.4%	-3.5%	·
Cc1ccc(NCc2ccccc2OCc2ccccc2F)cc1	-23.2%	-10.4%	-14.0%	·
CC1CCc2c(sc(NC(=O)/C=C/c3cccs3)c2C(=O)O)C1 (configuration not stated)	-6.0%	11.9µM*	·	·
SMILES	BLM inh	APE1 inh	RECQ1 inh	L3MBTL1 inh
CNc1ccc([N+](=O)[O-])cc1	·	24.9%	11.2µM*	1.1%
O.O.O.O.O.O.O.O=S(=O)([O-])[O-].[Co+2]	8.91µM*	?	15.8µM*	·
O=C(CN1C(=O)S/C(=C\c2ccc(-c3cc(C(=O)O)ccc3Cl)o2)C1=O)Nc1ccc2c(c1)OCO2	10µM*	6.7µM*	·	·
C/C=C/c1ccc(OCC(=O)O)c(OC)c1	-8.3%	0.3%	-8.7%	-12.6%
C=CCSc1nnc(-c2cccc3ccccc23)o1	·	1.5%	·	7.94µM*
O=C(CSc1nccc(=O)[nH]1)NC1CCCc2ccccc21 (configuration not stated)	-4.7%	2.9%	-0.9%	7.8%
C=CCOc1c(Cl)cc(CNc2ccc(N(C)C)cc2)cc1OC	1.5%	0.1%	3.1%	12.6µM*
COc1ccccc1N1CSC2=C(C#N)C(c3ccc(SC)cc3)CC(=O)N2C1 (configuration not stated)	-29.7%	-3.4%	?	22.4µM*
CCOc1ccc(C=NNc2ccc(S(=O)(=O)Nc3ccccc3C(=O)O)cc2[N+](=O)[O-])cc1	·	-41.5%	·	15.8µM*
Cc1ccc(-c2ccc(CCC(=O)O)n2NC(=O)c2cccs2)cc1	-3.6%	-9.9%	5.1%	39.8µM*
O=C(O)c1ccc(N2C(=O)c3cccc4cccc(c34)C2=O)cc1	-0.9%	-1.3%	·	42.6%
O=C(O)c1cc(N=Nc2ccc(-c3ccc(N=Nc4ccc(O)c(C(=O)O)c4)cc3)cc2)ccc1O	17.8µM*	8.91µM*	20µM*	·
Nc1ncnc2c1ncn2CCOCP(=O)(O)O	-11.4%	·	·	·
FC(F)(F)c1ccccc1-c1nc(N2CCOCC2)c2ccccc2n1	-11.4%	25.1µM*	-1.3%	·
Clc1cc(Cl)c(OCC#CI)cc1Cl	1.7%	·	·	·
O=C1c2ccccc2C(=O)c2c1cccc2N1CCCC1	-27.2%	2.7%	5.0%	8.91µM*
CC1CCN(C(=O)c2cccc(NC(=O)c3nsc4ccccc34)c2)CC1	-6.5%	·	·	·
CCc1nc2ccc(C(=O)NCCc3ccc(SC)cc3)cc2nc1CC	2.3%	·	·	·
COc1cc(NCc2ccc3nc(N)nc(N)c3c2C)cc(OC)c1OC	17.8µM*!	?	i	·
O=C(NN1C(=O)/C(=C/c2cc([N+](=O)[O-])ccc2O)SC1=S)c1ccccc1O	·	10.6%	·	4.47µM*
COC/C=C/C1=CC2=CC(=O)C(C)(OC(=O)c3cnc4ccccc4n3)C(=O)C2=CN1c1ccc(CO)cc1 (configuration not stated)	12.6µM*!	10.6µM*!	-21.4%[11.5 µM]	3.16µM*
COC(=O)c1ccc2c(c1)C(C)(C)C(/C=C/c1ccc(O)cc1)=[N+]2C	-1.4%	?	12.6µM*	-3.2%
Nc1ccc2nc3c(=O)n(CCc4ccccc4)c(=O)[nH]c3nc2c1	-13.8%	-10.7%	-1.2%	·
CCOc1ccc(C(NC(=O)CC)c2c(O)ccc3ccccc23)cc1 (configuration not stated)	-7.6%	-17.7%	·	0.9%
